Hits are enriched below; roughly 0.92% of the tested compounds scored in any of these assays.
RecA intein inh: Mtb RecA intein splicing inhibitors, primary screen, biochemical, fluorescence, HTS; Protein RecA (Mycobacterium tuberculosis (strain ATCC 25618 / H37Rv)), P9WHJ3; cell-free RecA intein splicing; inhibition, % (test concentration not listed); hit rate 0.75% among 290,000; in the data active = inhibition above about 30%;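 note: 0% = vehicle wells and 100% = reference inhibitor control wells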
FadD28 FP inh: inhibitors of FadD28 bisubstrate probe binding, primary screen, biochemical, fluorescence polarization, single point. Mycobacterium tuberculosis FadD28 fatty-acid-AMP ligase. inhibition, % at 12.5 µM. hit rate 0.22% among 360,000; in the data active = inhibition above about 8.5%, passing the limit was not always enough
Mtb hypoxia rep: PubChem AID 1159583; M. tuberculosis hypoxia-regulated fluorescent reporter, fluorescence; fluorescence inhibition, % (test concentration not listed); hit rate 0.1% among 300,000; in the data active = fluorescence inhibition mostly above about 23%, no sharp cut-off; inactive = mostly below about 17%
Rv3671c protease: Rv3671c serine protease inhibitors, primary screen, biochemical, fluorescence polarization, M. tuberculosis H37Rv | inhibition, % at 5.96 µM | hit rate 0.048% among 320,000 | AID 2606, 2010; in the data active = inhibition above about 38%;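 note: extracellular domain of Rv3671c used as enzyme; 0% = enzyme with DMSO and 100% = no enzyme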
Target sequence (P9WHR9 whole entry, looked up, the tested form may be a part): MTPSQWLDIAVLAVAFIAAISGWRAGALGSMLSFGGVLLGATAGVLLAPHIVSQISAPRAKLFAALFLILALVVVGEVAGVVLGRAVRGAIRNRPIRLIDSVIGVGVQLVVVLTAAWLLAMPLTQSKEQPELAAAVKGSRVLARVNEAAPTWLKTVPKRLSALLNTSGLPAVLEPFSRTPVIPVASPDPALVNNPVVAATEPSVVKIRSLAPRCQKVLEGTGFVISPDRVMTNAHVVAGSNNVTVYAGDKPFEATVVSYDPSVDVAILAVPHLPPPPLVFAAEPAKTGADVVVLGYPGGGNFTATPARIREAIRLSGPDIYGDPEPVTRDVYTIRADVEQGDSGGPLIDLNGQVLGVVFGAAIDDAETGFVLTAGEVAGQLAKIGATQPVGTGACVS
Mtb betalactam: beta-lactam sensitization of Mtb H37Rv, H37Rv. M. tuberculosis H37Rv growth with meropenem, percent inhibition. inhibition, % at 25 µM. hit rate 0.27% among 330,000. AID 434955, 2010; call rule not given here;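 note: growth measured after seven days incubation then overnight dye step; 0% = bacteria only wells and 100% = bacteria with antibiotic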
Mtb UGM inh: M. tuberculosis UGM enzyme inhibitors, primary screen, biochemical, fluorescence polarization, single point; purified UGM, fluorescence polarization probe displacement; inhibition, % at 10 µM; hit rate 0.06% among 320,000; in the data active = inhibition above about 10%, passing the limit was not always enough
An asterisk follows results filed as active; ? = inconclusive; · = no result shown.

SMILES	RecA intein inh	FadD28 FP inh	Mtb hypoxia rep	Rv3671c protease	Mtb betalactam	Mtb UGM inh
CCOC(=O)c1c(NC(=O)COC(=O)c2ncc(Cl)c(Cl)c2Cl)sc(C(=O)N(C)C)c1C	38.1*	-3.5	12.5	3.2	·	0.6
Cc1ccccc1NC(=S)N=Nc1c(O)n(C)c2ccc(S(=O)(=O)N3CCOCC3)cc12	40.8*	-2.9	5.9	12.6	2.3	-3.6
CCOC(=O)c1c(NS(=O)(=O)Cc2ccccc2)sc2c1CCCC2	·	1.8	-4.0	-5.0	2.3	2.6
CCN1C(=O)C(NC(C)=O)c2cc(Br)ccc21 (stereo not drawn)	-0.5	-5.0	·	-2.7	-0.2	1.7
Cn1cnc2cc(NC(=O)COc3ccccc3)ccc21	-0.4	·	3.4	-8.1	-0.9	1.4
COc1ccc(N(C(=O)c2cnsn2)C(C(=O)NC2CCCCC2)c2ccncc2)cc1 (stereo not drawn)	-8.8	1.0	9.2	1.0	-3.9	-4.1
CCCCS/C(=C(/C#N)C(N)=O)c1cc2c([nH]1)CCCC2	35.7*	-0.8	11.7	-7.3	0.8	0.7
O=C1Nc2ccc(Br)cc2/C1=C/C(=O)c1ccc2c(c1)OCO2	49.2*	-4.3	9.7	-0.8	99.0	0.7
CCc1cccc2c(C(=O)COC(=O)c3ccccc3)c[nH]c12	-0.6	18.0*	3.0	-6.8	-4.2	-0.1
CCc1ccc(N/C(SC)=C(/C#N)C(N)=O)cc1	2.1	0.8	1.8	-3.3	-4.0	1.9
CC(C)C(C(=O)O)N1C(=O)/C(=C/C=C/c2ccco2)SC1=S (stereo not drawn)	13.4	47.2*	-9.5	12.1	-0.3	-4.1
CSc1nc(=O)n2cccc(C)c2n1	·	-2.8	-5.9	3.3	-6.8	0.7
O=c1/c(=C\c2cc([N+](=O)[O-])cc([N+](=O)[O-])c2O)sc2nc3ccccc3n12	·	22.9*	·	0.3	15.4	2.7
CCOC(=O)C1=C(Cc2ccc(OC)cc2)C(=O)c2ccccc2C1=O	·	4.0	8.2	·	·	·
COc1ccc(/C=N/NC(=O)c2nn(-c3ccccc3)c(=O)c3c(N)scc23)cc1	67.7*	-0.5	·	-49.0	-5.3	-0.1
Cc1cc(Cl)ccc1OCC(=O)O	-0.5	-1.0	24.4	3.0	5.0	0.4
CCc1cccc2c(C(=O)COC(=O)c3ccc(O)cc3)c[nH]c12	0.6	34.0*	-7.0	-112.7	-1.8	3.3
O=c1c2ccccc2nc2c3ccccc3c3nncn3n12	-0.3	-1.1	-0.5	·	·	·
COc1ccc(/C=C2\SC(=O)N(CC(=O)Nc3cccc(C)c3)C2=O)cc1O	-0.5	26.2*	1.0	-53.9	4.3	-2.3
O=C(O)CC/C(=C\c1ccc(N2CCCC2)c([N+](=O)[O-])c1)c1nc2ccccc2s1	6.8	?	6.8	3.0	0.7	-0.5
NC(=O)NN=Cc1cn(CC(=O)Nc2ccc(F)cc2)c2ccccc12	·	·	70.1*	·	·	·
COc1cc(C2NC(=O)C(C#N)=C(Nc3cccc(C)c3)S2)ccc1O (stereo not drawn)	87.0*	1.1	1.7	3.0	-8.7	0.1
CCOC(=O)c1ccc(NC(=S)NNC(=O)COC)cc1	-3.8	-0.5	-4.5	7.1	2.5	-1.3
CCCCN1C(=O)/C(=C/C=C2\SCCN2C)SC1=S	-1.1	1.6	25.1	·	·	·
O=C(CCCN1C(=O)/C(=C\c2cccs2)SC1=S)Nc1ccc(O)cc1	66.6*	·	3.3	-3.1	1.7	-0.4
SMILES	RecA intein inh	FadD28 FP inh	Mtb hypoxia rep	Rv3671c protease	Mtb betalactam	Mtb UGM inh
Nc1ccc2nc(N3CCOCC3)sc2c1	80.4*	-0.6	3.4	-0.5	8.1	-0.3
CCOC(=O)C1=CN(Cc2cccc(F)c2)S(=O)(=O)N(C)C1c1ccc(C(F)(F)F)cc1 (stereo not drawn)	·	-3.1	-1.0	·	·	·
COc1ccc(NC(=O)CN2CCN(c3ccccc3C)CC2)cc1	2.1	-4.1	-3.6	-2.9	1.0	2.6
O=C(NC(=S)Nc1cc([N+](=O)[O-])ccc1O)c1ccc2c(c1)OCO2	-0.3	13.3*	4.8	10.8	68.0	-0.4
CC(=O)N(C)C1=C(N2CCOCC2)C(=O)c2ccccc2C1=O	32.2*	-3.2	17.7	-31.4	64.0	-2.3
COc1cc([N+](=O)[O-])ccc1NC(=S)NNC(=O)c1ccc2c(c1)OCO2	1.3	?	2.0	1.4	-3.0	5.2
CCCCCCCCCCCCCCCC[n+]1cccc(C(=O)N(CC)CC)c1	-0.6	13.7*	2.1	-7.9	93.2	-3.3
Cc1cc(Br)cc2c1NC(=O)C2(c1c(C)n(C)n(-c2ccccc2)c1=O)c1c(C)n(C)n(-c2ccccc2)c1=O	2.6	-4.4	8.7	9.3	-6.3	-0.7
Cn1nc(C(=O)Nc2cc(Cl)ccc2N2CCCC2)c2ccccc2c1=O	·	-2.6	-9.4	-13.1	3.2	17.0*
Cc1cccc(/C=N/n2c(C3CCCCC3)n[nH]c2=S)c1	-0.4	10.6*	·	-7.5	7.2	1.6
CCOc1cc(C2C(C#N)=C(N)Oc3n[nH]c(CC)c32)ccc1OCCN1CCOCC1 (stereo not drawn)	50.3*	-1.0	·	1.4	-3.5	1.2
COc1ccc(/C=C2\SC(=O)N(CC(=O)Nc3ccc(O)cc3)C2=O)cc1OC	-3.1	1.2	3.0	·	5.2	-0.9
O=C(CSc1ccc(Cl)cc1)N1CCOCC1	2.5	14.7*	·	-5.3	-2.2	2.2
Cc1ccc(NC(=O)c2cccc(C(=O)Nc3ccc(C)cc3C(=O)O)c2)c(C(=O)O)c1	-2.2	6.1	-3.4	-5.5	6.8	13.2*
CCOC(=O)c1c(NS(=O)(=O)c2ccc(Br)cc2)sc2c1CCC2	5.4	11.6*	·	4.8	88.9	-0.5
CC(N=Cc1ccccc1O)c1ccccc1 (stereo not drawn)	1.2	2.1	7.6	-9.6	-2.5	-1.0
COc1ccc(S(=O)(=O)N2CCC3(CC2)OCCN3S(=O)(=O)c2cccs2)cc1	6.1	-4.2	·	8.6	-15.1	-0.9
Cc1ccc(-n2nc(C)c3c2OC(N)=C(C#N)C3c2ccc(F)cc2)cc1 (stereo not drawn)	60.0*	0.1	4.8	-56.7	-5.6	-2.3
COc1ccc(-c2csc(N3CCN(C(=O)c4ccccc4)CC3)n2)cc1	2.2	0.6	-5.8	1.5	-14.0	1.3
CCc1cccc2c(C(=O)COC(=O)[C@@H]3CC(O)CN3S(=O)(=O)c3ccccc3[N+](=O)[O-])c[nH]c12 (stereo partly drawn)	·	11.0*	-6.6	-3.4	6.8	-1.3
O=C(COC(=O)[C@@H]1CC(O)CN1S(=O)(=O)c1ccccc1[N+](=O)[O-])c1ccccc1 (stereo partly drawn)	-0.1	-2.6	-7.8	4.0	1.0	4.3
